From PubChem BioAssay
Most compounds without a hit are left out; they make up all but 7.5% or so of the library.
VP16 counter – counter-screen for ROR gamma inhibitors: Gal4-VP16 reporter | Drosophila S2 Gal4-VP16 UAS-luciferase, luminescence, 20 h | Potency, µM (titrated, usually from 53.6 µM), most hits filed as inhibitors | 3.5% of 310,000 active;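 note: Gal4-VP16 expression switched on by copper sulfate through the metallothionein promoter; nearly all actives have a fitted effect of over 50% in size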
TSHR antag – blocks TSH signaling through the human TSH receptor; P16473; TSHR-expressing cells, TSH-stimulated cAMP HTRF, 2 h; stronger effect = lower value; activity change, negative = inhibition, % at 11.5 µM; 0.2% of 330,000 active;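 active = activity change below a set negative limit, meaning inhibition stronger than a set level, cut at about -70% in these data; inconclusive = activity change between two set negative limits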
Target sequence (P16473 whole entry, looked up): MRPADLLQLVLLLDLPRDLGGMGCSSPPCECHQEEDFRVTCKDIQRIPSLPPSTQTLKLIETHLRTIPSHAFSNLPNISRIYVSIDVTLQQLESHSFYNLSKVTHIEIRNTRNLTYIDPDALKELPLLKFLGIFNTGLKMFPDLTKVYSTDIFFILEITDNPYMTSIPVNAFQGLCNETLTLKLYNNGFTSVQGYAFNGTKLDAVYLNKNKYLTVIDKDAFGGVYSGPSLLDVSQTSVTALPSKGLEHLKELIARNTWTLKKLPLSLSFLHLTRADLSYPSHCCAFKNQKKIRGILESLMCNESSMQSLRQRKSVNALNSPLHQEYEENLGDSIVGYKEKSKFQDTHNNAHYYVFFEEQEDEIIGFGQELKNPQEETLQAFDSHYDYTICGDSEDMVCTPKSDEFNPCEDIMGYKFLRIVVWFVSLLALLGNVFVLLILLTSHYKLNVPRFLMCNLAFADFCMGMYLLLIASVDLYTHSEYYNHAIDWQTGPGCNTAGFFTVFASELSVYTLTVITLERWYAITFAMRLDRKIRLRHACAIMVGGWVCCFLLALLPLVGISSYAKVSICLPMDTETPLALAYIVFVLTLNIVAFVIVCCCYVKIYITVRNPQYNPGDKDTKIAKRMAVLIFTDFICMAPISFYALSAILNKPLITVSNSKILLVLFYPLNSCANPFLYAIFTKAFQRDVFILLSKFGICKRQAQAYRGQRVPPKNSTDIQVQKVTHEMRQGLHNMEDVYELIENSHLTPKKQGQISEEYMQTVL
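Read-out is FRET at 665 nm (cryptate excitation 337 nm) from a cryptate-tagged anti-cAMP antibody, competed by cell cAMP against cAMP-d2. Compounds are tested on freshly harvested TSHR cells challenged with 4nM TSH (EC80) for 2 hours at 37 deg C.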
ELG1 DNA repair – blocks ELG1-dependent DNA repair in HEK293T cells; 2.3% of 330,000 active; HEK293T ELG1-luciferase reporter, luminescence, 16 h; DNA damage induced by 5-fluorouridine; Potency, µM (highest dose often 46.1 µM), usual class: inhibitors; note: nearly all actives have a fitted effect of over 55% in size
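Quantitative HTS, concentration-response format. 2,000 cells/well co-treated with 5-fluorouridine and compound, 16 hr in 5% CO2 at 37 °C; ONE-Glo luminescence read after 30 min.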
RORgamma inh – blocks mouse ROR gamma transcriptional activity | P51450 | Drosophila S2 Gal4-RORgamma UAS-luciferase reporter, 20 h | Potency, µM (top dose mostly 53.6 µM), actives largely listed as inhibitors | 5.4% of 310,000 active | AID 2551; note: nearly all actives have a fitted effect of over 60% in size
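ROR gamma transcriptional activity was tracked as Gal4-UAS luciferase output in stably transfected Drosophila Schneider cells, with compound added 1 hr before 700 uM copper sulfate induction and a 20 hr ambient-temperature incubation.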
B2AR arrestin – agonists driving beta-arrestin recruitment to human beta2-adrenergic receptor. AID 492947. Potency, µM (titrated, usually from 46.1 µM), actives largely listed as activators. P07550. beta-arrestin recruitment to beta2AR, cell-based reporter. 0.02% of 330,000 active; note: nearly all actives have a fitted effect of over 65% in size
Large screens that a line does not name were inactive. Unless noted, calls come from the whole dose curve; as a rule, active = well fitted curve in the direction sought with a large enough effect; inconclusive = small, poorly fitted or top-dose-only effect, or another doubt; inactive = no such curve, though single readings can be large; an effect the other way counts as inactive or inconclusive.

O=c1c2ccccc2nc(/C=C/c2ccc([N+](=O)[O-])cc2)n1CCCO	ELG1 DNA repair 18µM
Cc1cccc(C(=O)NCC(=O)N2CCN(c3ccccn3)CC2)c1	none (no result: VP16 counter, TSHR antag, RORgamma inh)
COc1cccc2cc(-c3ccnc(N)n3)oc12	ELG1 DNA repair inconclusive
COCC(C)N=C1NN=C(c2ccc(NC(C)=O)cc2)CS1 (centres undefined)	ELG1 DNA repair inconclusive, RORgamma inh inconclusive
O=C(c1cccc(F)c1)N1CCC2(CCCN(C(c3ccccc3)c3ccccc3)C2)CC1	none (no result: TSHR antag, ELG1 DNA repair, B2AR arrestin)
CC(C)(CNC(=O)C1c2ccccc2-c2ccccc21)N1CCOCC1	TSHR antag -82
Cc1cc(Cl)ccc1NC(=O)C1CCN(S(C)(=O)=O)CC1	none
CC1CN2C(CCC(C)C2c2ccc(Br)cc2)C(=O)O1 (centres undefined)	none (no result: TSHR antag, ELG1 DNA repair, B2AR arrestin)
Cc1onc(-c2ccccc2)c1C(=O)NC(=S)NNC(=O)c1ccco1	ELG1 DNA repair 23µM
N#C/C(=C\c1ccc(OCc2ccc(F)cc2)cc1)C(=O)Nc1cccc(C(=O)O)c1	ELG1 DNA repair inconclusive
Cc1ccc(S(=O)(=O)NCC(=O)N/N=C/c2ccccc2O)cc1	VP16 counter inconclusive, RORgamma inh 5.6µM
O=c1c2c3nc4ccccc4nc3n(/N=C/c3ccccn3)c2ncn1-c1ccccc1	none
C=CCn1c(O)c(N=NC(=O)c2ccccc2NS(=O)(=O)c2cccs2)c2ccccc21	RORgamma inh inconclusive
O=C(/C=C/c1cccs1)NC(=S)NNC(=O)Cc1cccs1	VP16 counter inconclusive, RORgamma inh 11µM
COc1ccc(S(=O)(=O)N2CCCOC2CNC(=O)C(=O)NCCCN2CCOCC2)cc1C (centres undefined)	none
COc1ccc(/C=N/Nc2ccc([N+](=O)[O-])cc2)cc1O	ELG1 DNA repair inconclusive, RORgamma inh inconclusive
COc1ccc([C@]23Cc4ccccc4C(O2)C2=C(CC(C)(C)CC2=O)O3)cc1	none (no result: TSHR antag, ELG1 DNA repair)
CCOC(=O)c1c(S(=O)(=O)NCC(=O)N2CCN(c3ccccc3)CC2)c(C)n(C)c1C	none
O=C(COc1ccc(Cl)cc1Cl)Nc1ccc(-c2ccc(N3CCOCC3)nn2)cc1	none (no result: VP16 counter, RORgamma inh)
CCOc1ccccc1NC(=O)COC(=O)CC(C)(C)CC1=NS(=O)(=O)c2ccccc2N1	none
COc1ccc(/C=N/NC(=O)c2ccc(NC(C)=O)cc2)cc1COc1ccc(F)cc1F	VP16 counter 10µM, RORgamma inh 11µM
CCn1c(O)c(N=NC(=O)CNc2cccc(C)c2)c2ccccc21	none
CCCCCc1ccc(-c2cn(Cc3ccc(C(=O)c4ccccc4)cc3)nn2)cc1	ELG1 DNA repair inconclusive
CC(C)OCCCn1c(=S)[nH]c2cc3c(cc2c1=O)OCO3	VP16 counter 6.3µM, RORgamma inh 4µM
COc1ccc(C)cc1NC(=O)n1ncc2c(C)cccc21	none
c1ccc(-c2ccc(OCCN3CCCC3)cc2)cc1	none (no result: TSHR antag, ELG1 DNA repair, B2AR arrestin)
S=C(NCc1ccc(Cl)cc1)Nc1ccccc1	VP16 counter 3.5µM, RORgamma inh 2.2µM
O=C(Nc1ccccc1)N1CCN(c2nc(-c3ccccc3)ns2)CC1	ELG1 DNA repair 23.1µM
Cc1ccc(S(=O)(=O)CCC(=O)NCc2ccc(Cl)cc2)cc1	none
COc1cc(/C=N/n2nnnc2Nc2ccccc2)cc(OC)c1OC	ELG1 DNA repair 23µM
COc1ccc(/C=C2\SC(=N)N(c3nccs3)C2=O)cc1OC	VP16 counter inconclusive, ELG1 DNA repair inconclusive, RORgamma inh 0.126µM
CC(=O)OCC(=O)[C@@]1(O)CCC2C3C[C@H](C)C4=CC(=O)C=CC4(C)C3C(O)CC21C (some centres undefined)	none (no result: TSHR antag, ELG1 DNA repair, B2AR arrestin)
CCN1CCN(C(=O)CN(CC)S(=O)(=O)c2ccc(F)cc2)CC1	none
Cc1ccc(NS(=O)(=O)N2CCOCC2)cc1Cl	RORgamma inh 0.35µM
CC(=O)c1ccc(NC(=O)CSc2nc(Nc3ccccc3)nc(N3CCOCC3)n2)cc1	ELG1 DNA repair 5.8µM
CC(=O)NCCc1nc2ccccc2n1Cc1ccc(Cl)cc1	none
N#Cc1c(NC(=S)NC(=O)Cc2cccs2)sc2c1CCCCC2	VP16 counter 16µM, ELG1 DNA repair inconclusive, RORgamma inh 5µM
CCCCCN=c1ccn(Cc2ccccc2)c2ccccc12	RORgamma inh 16µM (no result: TSHR antag, ELG1 DNA repair, B2AR arrestin)
CC(C)(C)S(=O)(=O)c1cnc2c(-c3ccsc3)cnn2c1N	ELG1 DNA repair inconclusive, RORgamma inh 4.5µM
C[C@]12CCC(=O)C=C1CCC1C2C(=O)C[C@]2(C)C1CC[C@]2(O)C(=O)CO (some centres undefined)	none (no result: TSHR antag, ELG1 DNA repair, B2AR arrestin)
COc1ccc(C2c3c(ncn(CCN4CCOCC4)c3=N)Oc3ccc4ccccc4c32)cc1OC (centres undefined)	VP16 counter 13µM
OC1(c2ccc(OC(F)F)cc2)CSC(=Nc2cccnc2)N1Cc1ccco1 (centres undefined)	VP16 counter inconclusive, ELG1 DNA repair 18.3µM, RORgamma inh inconclusive
Oc1ccc(N=Cc2ccc(O)c(O)c2)cc1	VP16 counter 10µM, RORgamma inh 4.5µM, B2AR arrestin inconclusive
O=C(COc1cccc2cccnc12)N/N=C/c1ccccc1O	ELG1 DNA repair 8.2µM, RORgamma inh inconclusive
O=[N+]([O-])c1cc(/C=N/n2c(-c3ccncc3)n[nH]c2=S)ccc1Cl	none
CCOC(=O)N1CCC(=NNc2ncc(C(F)(F)F)cc2Cl)CC1	VP16 counter inconclusive, RORgamma inh 7.1µM
COCCN1C(=O)N[C@@H](c2cccc(C(F)(F)F)c2)C(C(C)=O)=C1C	none (no result: TSHR antag, ELG1 DNA repair, B2AR arrestin)
C=C1CCC[C@]2(C)C[C@H]3OC(=O)C(CNCC(OC)OC)[C@H]3CC12 (some centres undefined)	none
Cc1noc(C)c1C(=O)Nc1nc2ccc(Cl)cc2s1	VP16 counter inconclusive, ELG1 DNA repair inconclusive, RORgamma inh inconclusive
CC(C)(C)C(=O)NC(NC(=S)Nc1sc2c(c1C#N)CCCC2)C(Cl)(Cl)Cl (centres undefined)	VP16 counter inconclusive, RORgamma inh 10µM
COc1ccc(NC(=S)N2CCN(c3ccc([N+](=O)[O-])cc3)CC2)cc1OC	VP16 counter 7.1µM, ELG1 DNA repair 13µM, RORgamma inh inconclusive
Cc1cccc(N2CCN(C(=O)CCS(=O)(=O)c3ccc4c(c3)NC(=O)CO4)CC2)c1C	none
CCCOc1ccc(S(=O)(=O)N2CCOCC2)cc1[N+](=O)[O-]	none
COc1cccc(CNC(=O)CCCSc2ccccc2)c1	ELG1 DNA repair inconclusive
Cc1ccc2cc(CN(Cc3ccco3)C(=S)NCC3CCCO3)c(=O)[nH]c2c1C (centres undefined)	ELG1 DNA repair 10µM
COc1ccc(NC(=O)N2CC3(CCN(C(=O)c4csnn4)CC3)C2)cc1	none (no result: TSHR antag, ELG1 DNA repair, B2AR arrestin)
